For experiment [1], the target named is Tyrosine-protein kinase Yes (Homo sapiens) (UniProt P07947). Briefly: qHTS for small molecule inhibitors of Yes1 kinase: Primary Screen (AID 686947). Further: nearly all actives have a fitted effect of over 60% in size. Further: potency means the concentration at half of the fitted maximal effect. Conditions: Yes1 kinase biochemical qHTS inhibition; series mostly up to 76.9 µM. The method, boiled down: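 In this qHTS format, inhibition is expressed relative to DMSO controls with enzyme (maximum) and without enzyme (minimum). The 60 min room-temperature reaction uses 0.1 mM ATP, with ADP detected by luminescence.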
Sequence of Tyrosine-protein kinase Yes (Homo sapiens) (P07947 whole entry, looked up): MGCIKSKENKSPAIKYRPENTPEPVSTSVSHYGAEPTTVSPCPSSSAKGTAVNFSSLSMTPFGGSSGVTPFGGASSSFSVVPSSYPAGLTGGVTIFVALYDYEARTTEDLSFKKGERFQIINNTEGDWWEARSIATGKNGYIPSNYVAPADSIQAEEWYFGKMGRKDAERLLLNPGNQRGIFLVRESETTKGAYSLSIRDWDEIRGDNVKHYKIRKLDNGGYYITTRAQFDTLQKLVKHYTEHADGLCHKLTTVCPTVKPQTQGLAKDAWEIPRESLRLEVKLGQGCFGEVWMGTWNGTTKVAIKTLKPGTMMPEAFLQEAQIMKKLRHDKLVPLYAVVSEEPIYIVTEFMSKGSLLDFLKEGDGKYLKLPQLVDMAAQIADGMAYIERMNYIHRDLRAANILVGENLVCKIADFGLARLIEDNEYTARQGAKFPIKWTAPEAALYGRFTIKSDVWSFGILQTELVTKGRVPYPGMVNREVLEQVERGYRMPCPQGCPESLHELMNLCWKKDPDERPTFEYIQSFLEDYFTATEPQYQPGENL
(In general: Quantitative high-throughput screening tests each substance at several concentrations.)

Experiment [2] is described as follows: qHTS for small molecule inhibitors of Yes1 kinase: Counter Assay (AID 686950).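 Further: no kinase present so only ADP-Glo detection of a fixed ADP amount is tested; luminescence from ADP-Glo reporting ADP in a fixed ATP and ADP mixture.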 Conditions: series mostly up to 76.9 µM. Put shortly:
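Measuring interference with ADP-Glo, the assay ran 60 min at room temperature on an ATP/ADP mix lacking enzyme. Values were normalized to ATP-plus-ADP (maximum) and ATP-only (minimum) DMSO controls.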

Structures are written as SMILES. Records with an inconclusive call do not appear. Where a call stands in place of a potency, no number is given. Calls of active or inactive are those of the source. The call rests on the fitted dose curve; in most records, active means well fitted curve in the direction sought with a large enough effect; inconclusive means small, poorly fitted or top-dose-only effect, or another doubt; inactive means no such curve, though single readings can be large; an effect the other way counts as inactive or inconclusive.

Consider `Nc1nc(-c2ccccn2)c(-c2ccc3ncccc3n2)s1`, for which the Potency entry in experiment [1] was “inactive”. The call in experiment [2] was inactive.

As for `COc1cc2ncnc(Nc3ccc4c(cnn4Cc4ccccc4)c3)c2cc1OC`, the Potency in experiment [1] is 32.8 nM (active). The call in experiment [2] was inactive.

On to `CN1CCC(C(=O)Nc2n[nH]c3nnc(-c4ccccc4)cc23)CC1`, for which the Potency in experiment [1] was 13000 nM (active). Also, the result in experiment [2] was inactive.

Regarding `O=C(O)c1ccc(Oc2nccc(-c3c(-c4ccc(F)cc4)ncn3C3CCNCC3)n2)cc1`, the Potency result in experiment [1] is “inactive”. The result in experiment [2] was inactive.

`CCC(=O)Nc1ccc(C)c(-c2ccc(C(=O)NCC3CC3)cc2)c1`: in experiment [1], the Potency result is “inactive”. Besides, in experiment [2], the result was inactive.

As for `O=C(Nc1n[nH]c2nc(-c3ccc(O)cc3)c(Br)cc12)C1CC1`, the Potency in experiment [1] was 1640 nM (active). Besides, in experiment [2], the outcome was inactive.

For the molecule `Fc1ccc(-c2ncn(C3CCNCC3)c2-c2ccnc(Oc3cccc(C(F)(F)F)c3)n2)cc1`, in experiment [1], the Potency entry is “inactive”. For the same molecule, the outcome in experiment [2] was inactive.

For `CCn1c(-c2nonc2N)nc2c(N3CCCC3)nccc21`, the Potency result in experiment [1] was “inactive”. Moreover, the outcome in experiment [2] was inactive.

As for `O=C1NC(=O)C(N2CCc3ccccc32)=C1c1ccc(Cl)cc1`, in experiment [1], the Potency entry was “inactive”. Moreover, in experiment [2], the molecule was classed as inactive.

With `COc1cc2c(cc1Nc1nc(Nc3cccc(F)c3C(N)=O)c3cc[nH]c3n1)N(C(=O)CN1CCN(C(C)C)CC1)CC2`, in experiment [1], the Potency result is “inactive”. Besides, the call in experiment [2] was inactive.

As to `COc1cc(Nc2ncc3c(C)nc(-c4cccc(Oc5ccccc5)c4)n3n2)cc(OC)c1OC`, the Potency in experiment [1] was 5190 nM (active). For the same molecule, in experiment [2], the molecule was called inactive.

Regarding `N#Cc1c(NC(=O)CN2CCOCC2)sc2c1CCCC2`, the Potency entry in experiment [1] was “inactive”. Also, the call in experiment [2] was inactive.

As for `CS(=O)(=O)Nc1cccc(-c2ccc3c(NC(=O)C4CC4)n[nH]c3c2)c1`, the Potency in experiment [1] is 11600 nM (active). Moreover, in experiment [2], the result was inactive.

Turning to `CCn1c(-c2nonc2N)nc2ccccc21`, the Potency entry in experiment [1] is “inactive”. In experiment [2], the molecule was called inactive.

For the molecule `Cc1cc(O)cc(C)c1C=Cc1cncc(C(N)=O)c1`, in experiment [1], the Potency is 463 nM (active). In addition, in experiment [2], the outcome was inactive.

As to `CNC(=O)c1cc(-c2ccc(F)cc2)cc(-c2ccc(S(=O)(=O)N3CCCC3)cc2)c1N`, in experiment [1], the Potency result was “inactive”. For the same molecule, the molecule was called inactive in experiment [2].

Regarding `CCS(=O)(=O)c1ccc(OC)c(Nc2nccc(N(C)c3ccc4c(C)[nH]nc4c3)n2)c1`, in experiment [1], the Potency is 51.9 nM (active). Also, in experiment [2], the molecule was classed as inactive.

For `COc1cccc(-n2ncc3c(NN=Cc4ccc(S(C)(=O)=O)cc4)ncnc32)c1`, the Potency in experiment [1] was 92.3 nM (active). Further, the call in experiment [2] was inactive.

Take `COc1ccc(Nc2ncc(-c3ccccc3)o2)cc1OC`: in experiment [1], the Potency is 1160 nM (active). Besides, the outcome in experiment [2] was inactive.

`CC1=C(C(=O)Nc2cc(Cl)c3[nH]ncc3c2)C(c2ccc(C(F)(F)F)cc2)CC(=O)N1` (stereo unspecified): in experiment [1], the Potency is 2600 nM (active). Besides, the molecule was called inactive in experiment [2].

With `COc1ccc(-c2coc3ncnc(N)c23)cc1`, the Potency in experiment [1] is 11600 nM (active). In addition, the call in experiment [2] was inactive.

As to `Fc1ccc(-c2nn3ncccc3c2-c2ccnc(Nc3ccc4c(c3)OCCO4)n2)cc1`, in experiment [1], the Potency was 65.4 nM (active). Besides, the outcome in experiment [2] was inactive.

Take `Clc1ccc(CNc2nccc(-c3cnn4ncccc34)n2)cc1`: in experiment [1], the Potency result was “inactive”. In addition, the result in experiment [2] was inactive.

In the case of `Cc1ccc(C(=O)NC(C)C)cc1-c1ccc(C(=O)NCC2CC2)cc1`, the Potency entry in experiment [1] is “inactive”. In experiment [2], the outcome was inactive.

Consider `Nc1nccc(C#Cc2cncnc2Nc2ccc(OCc3cccc(F)c3)c(Cl)c2)n1`, for which the Potency entry in experiment [1] was “inactive”. Moreover, in experiment [2], the molecule was classed as inactive.

With `COC(=O)Nc1nc2ccc(Oc3ccc(NC(=O)Nc4cc(C(F)(F)F)ccc4F)cc3)cc2s1`, the Potency result in experiment [1] is “inactive”. Further, in experiment [2], the outcome was inactive.

Regarding `COc1cccc(-c2c[nH]c3c(NN=Cc4ccncc4)ncnc23)c1`, the Potency in experiment [1] was 164 nM (active). For the same molecule, the outcome in experiment [2] was inactive.

Take `O=C(NCC1CC1)c1ccc(-c2cccc(C(=O)NC3CC3)c2)cc1`: in experiment [1], the Potency result is “inactive”. Also, in experiment [2], the molecule was classed as inactive.

`CN(C)CCCn1c(-c2nonc2N)nc2cnccc21`: the Potency entry in experiment [1] was “inactive”. For the same molecule, in experiment [2], the result was inactive.

Turning to `COc1cccc(-n2nc(C)c3c(NN=C(C)c4ccncc4)ncnc32)c1`, the Potency entry in experiment [1] was “inactive”. For the same molecule, the outcome in experiment [2] was inactive.

Consider `CCS(=O)(=O)c1ccc(OC)c(Nc2ncc(-c3cccc(OC)c3)o2)c1`, for which the Potency in experiment [1] is 130 nM (active). Further, in experiment [2], the call was inactive.

`CN1CCC(n2cnc(-c3ccc(F)cc3)c2-c2ccnc(NCCO)n2)CC1`: the Potency entry in experiment [1] was “inactive”. Moreover, the result in experiment [2] was inactive.

With `Oc1cccc(-c2nc(-c3ccccc3)[nH]c2-c2ccncc2)c1`, in experiment [1], the Potency was 923 nM (active). In addition, the outcome in experiment [2] was inactive.

For `Clc1ccc(-c2nn3ncccc3c2-c2ccnc(Nc3ccccc3)n2)cc1`, the Potency in experiment [1] is 292 nM (active). Also, in experiment [2], the outcome was inactive.

On to `CN1CCC(n2cnc(-c3ccc(F)cc3)c2-c2ccnc(N)n2)CC1`, for which, in experiment [1], the Potency is 18400 nM (active). Also, the result in experiment [2] was inactive.

With `Cc1ccc2c(-c3ccnc(Nc4ccc5c(c4)OCCO5)n3)c(-c3ccc(C(F)(F)F)cc3)nn2n1`, in experiment [1], the Potency was 823 nM (active). In addition, the molecule was classed as inactive in experiment [2].

On to `NC(=O)c1ccc2c(-c3ccnc(NCCCO)n3)c(-c3ccc(F)cc3)nn2c1`, for which, in experiment [1], the Potency is 6540 nM (active). In addition, the outcome in experiment [2] was inactive.

As for `CS(=O)(=O)c1ccc(Oc2nccc(-c3c(-c4ccc(F)cc4)ncn3C3CCNCC3)n2)cc1`, in experiment [1], the Potency result is “inactive”. For the same molecule, the result in experiment [2] was inactive.

The values are drawn from PubChem BioAssay (NCATS).
